Among the data in PubChem BioAssay are composite z-score and z-score values, retold here.

Each structure is given as a SMILES string. Active and inactive are the calls of the source.

Experiment [1] can be described thus: small molecules captured by biotinylated probe aFSTL3 – biochemical, small-molecule microarray, fluorescence 635/667, stem cell growth factor project, primary screen (AID 1064).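 Further: measures binding of the biotinylated anti-FSTL3 antibody to printed compounds.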 Particulars: higher = more signal.
Experiment [2] can be described thus: binders from COS7 lysate, DM2A8 probe, primary screen, torsin A project, cell lysate, small-molecule microarray, fluorescence 635/667 (AID 1065). Particulars: higher = more signal, COS7 lysate expressing mutant human TOR1A.
Experiment [3] is described as follows: small molecules captured by biotinylated probe aFGF2 – biochemical, small-molecule microarray, fluorescence 635/667, stem cell growth factor project, primary screen (AID 1067).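 Further: measures binding of biotinylated aFGF2 protein to printed compounds on slides; z-score merges feature fluorescence and signal-to-noise across triplicate slides.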 Particulars: higher = more signal.
Experiment [4] can be described thus: small molecules captured by biotinylated probe aFGF10 – biochemical, small-molecule microarray, fluorescence 635/667, stem cell growth factor project, primary screen (AID 1071).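 Further: score merges 667 nm spot intensity and signal to noise from triplicate slides.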 Particulars: higher = more signal.
Experiment [5] has as its target Neurogenic locus notch homolog protein 2 (Homo sapiens) (UniProt Q04721). Kind of experiment: small molecules binding Notch2 protein – biochemical, small-molecule microarray, 635 nm fluorescence, stem cell growth factors, primary screen (AID 1073). Particulars: higher = more signal.
Experiment [6] concerns the target Pro-neuregulin-1, membrane-bound isoform (Homo sapiens) (UniProt Q02297). Kind of experiment: small molecules binding neuregulin-1 protein – biochemical, small-molecule microarray, fluorescence 635/667, psychiatric disease protein project, primary screen (AID 1075).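 Further: score combines 667 nm spot fluorescence with signal to noise.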 Particulars: NRG1 binding, 635 nm fluorescence, higher = more signal.
The test system of experiment [7] is Neuregulin-1 EGF-like domain. Kind of experiment: small molecules binding NRG1 EGF domain – biochemical, small-molecule microarray, 635 nm fluorescence, primary screen (AID 1081).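 Further: binding of the protein to compounds printed on small-molecule microarray slides.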 Particulars: higher = more signal.
Experiment [8] can be described thus: FRG1 expression reporter modulators in myotubes – cell-based, C2C12 myotubes, firefly/Renilla luciferase, luminescence, FRG1 inhibition for FSHD, primary screen (AID 1084). Particulars: FRG1 promoter luciferase, higher = more signal, called active from +8 up or from −8 down.
A short description of experiment [9]: small molecules captured by biotinylated probe aFST – biochemical, small-molecule microarray, fluorescence 635/667, stem cell growth factor project, primary screen (AID 1086).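 Further: score merges 667 nm fluorescence with signal-to-noise of each printed compound spot.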 Particulars: higher = more signal.
Experiment [10] in a line: binders of probe aHhip on microarray, primary screen, stem cell growth factor project, biochemical, small-molecule microarray, fluorescence 635/667 (AID 1087).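 Further: score merges spot fluorescence at 667nm with spot signal to noise ratio.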 Particulars: higher = more signal.
The test system of experiment [11] is PRMT1 (protein arginine N-methyltransferase 1). Kind of experiment: small molecules binding arginine methyltransferase PRMT1 – biochemical, small-molecule microarray, 635 nm fluorescence, primary screen (AID 1088).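 Further: binding of Prmt1 protein to compounds spotted on small-molecule microarray slides.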 Particulars: higher = more signal.
Experiment [12] can be described thus: growth effects on S. cerevisiae YJM789 – YJM789 clinical isolate, OD600, 24 h, basal, primary screen (AID 1089).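 Further: growth of clinical yeast isolate S. cerevisiae YJM 789 seeded 1000 cells per well; test concentration not given here.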 Particulars: higher = more signal, called active from +8 up or from −8 down.
Experiment [13] in a line: S. pombe growth modifiers, basal conditions – strain 972, OD600, 24 h, no modulator, primary screen (AID 1090).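 Further: basal condition with compound alone and no growth modifier present; test concentration not given here.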 Particulars: S. pombe 972 growth, higher = more signal, called active from +8 up or from −8 down.
Experiment [14] is described as follows: budding yeast growth modifiers under rapamycin – strain BY4716, OD600, 96 h, primary screen (AID 1091). Further: test concentration not given here. Particulars: S. cerevisiae BY4716 + rapamycin, higher = more signal, called active from +8 up or from −8 down.
The target in experiment [15] is Torsin-1A-interacting protein 2 (Homo sapiens) (UniProt Q8NFQ8). As to the kind of experiment: small molecules binding lysate-expressed LULL1 – cell lysate, human LULL1 lysate, 635/667 nm fluorescence, primary screen (AID 1092).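 Further: probe is lysate of COS7 cells overexpressing human LULL1; score merges per-feature 667 nm fluorescence with signal-to-noise.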 Particulars: small-molecule microarray, hLULL1 lysate binding, 635 nm fluorescence; higher = more signal.
Experiment [16] is described as follows: optical density change of DRC41 E. coli – strain DRC41, OD650, 24 h, E. coli filamentation project, primary screen (AID 1093).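 Further: MC1000 strain lacking acrAB efflux and sulA so SOS filamentation is blocked; test concentration not given here.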 Particulars: E. coli DRC41 growth, higher = more signal, called active from +8 up or from −8 down.
A short description of experiment [17]: probe aLefty2 binding to arrayed compounds – biochemical, biotinylated probe, 635/667 nm fluorescence, primary screen (AID 1094).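 Further: score merges spot fluorescence near 667 nm with spot signal-to-noise ratio.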 Particulars: small-molecule microarray, higher = more signal.
Experiment [18] has as its system Noggin (protein binding on small-molecule microarray). Kind of experiment: small molecules binding Noggin protein – biochemical, 635/667 nm fluorescence, primary screen (AID 1095).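 Further: score merges 667 nm feature fluorescence with signal to noise over triplicate slides.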 Particulars: 635 nm fluorescence, higher = more signal.
The target in experiment [19] is Neurogenic locus notch homolog protein 3 (Homo sapiens) (UniProt Q9UM47). As to the kind of experiment: small molecules binding NOTCH3 protein – biochemical, 635/667 nm fluorescence, primary screen (AID 1096). Particulars: small-molecule microarray, 635 nm fluorescence, higher = more signal.
Experiment [20] in a line: probe aEGFR binding to arrayed compounds – biochemical, biotinylated probe, 635/667 nm fluorescence, primary screen (AID 1097).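 Further: probe is a biotinylated anti-EGFR antibody binding compounds printed on slides; score combines fluorescence near 667 nm and signal to noise of each spot.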 Particulars: small-molecule microarray, higher = more signal.

Torsin-1A-interacting protein 2 (Homo sapiens), sequence (Q8NFQ8 whole entry, looked up): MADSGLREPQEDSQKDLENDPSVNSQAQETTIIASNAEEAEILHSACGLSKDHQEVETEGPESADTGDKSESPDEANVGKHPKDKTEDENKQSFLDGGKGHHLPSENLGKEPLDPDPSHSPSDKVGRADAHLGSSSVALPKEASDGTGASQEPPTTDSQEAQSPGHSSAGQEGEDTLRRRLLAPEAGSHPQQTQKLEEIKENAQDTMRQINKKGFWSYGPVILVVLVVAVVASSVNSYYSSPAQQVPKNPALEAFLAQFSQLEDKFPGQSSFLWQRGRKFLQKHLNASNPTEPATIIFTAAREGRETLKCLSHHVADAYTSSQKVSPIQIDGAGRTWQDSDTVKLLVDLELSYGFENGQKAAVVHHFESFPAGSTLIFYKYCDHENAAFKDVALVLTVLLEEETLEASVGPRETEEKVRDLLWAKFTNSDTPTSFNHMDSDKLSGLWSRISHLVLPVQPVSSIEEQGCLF
Pro-neuregulin-1, membrane-bound isoform (Homo sapiens), sequence (Q02297 whole entry, looked up, the tested form may be a part, canonical isoform): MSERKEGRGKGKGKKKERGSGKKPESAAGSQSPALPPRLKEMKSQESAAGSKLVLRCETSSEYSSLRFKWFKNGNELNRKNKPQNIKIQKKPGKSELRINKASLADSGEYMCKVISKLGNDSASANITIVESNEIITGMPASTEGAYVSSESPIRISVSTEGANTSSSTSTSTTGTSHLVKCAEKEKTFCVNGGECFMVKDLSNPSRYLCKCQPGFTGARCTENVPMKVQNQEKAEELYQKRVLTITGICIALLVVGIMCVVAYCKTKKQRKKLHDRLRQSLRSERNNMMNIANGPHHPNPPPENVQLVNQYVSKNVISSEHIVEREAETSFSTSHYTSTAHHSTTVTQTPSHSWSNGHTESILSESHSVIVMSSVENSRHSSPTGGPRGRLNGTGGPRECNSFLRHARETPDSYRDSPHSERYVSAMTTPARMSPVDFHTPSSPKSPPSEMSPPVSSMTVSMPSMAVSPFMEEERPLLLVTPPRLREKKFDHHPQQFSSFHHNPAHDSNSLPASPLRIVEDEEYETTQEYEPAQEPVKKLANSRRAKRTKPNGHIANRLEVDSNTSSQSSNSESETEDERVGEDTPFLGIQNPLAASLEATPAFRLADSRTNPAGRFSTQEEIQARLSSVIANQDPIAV
Neurogenic locus notch homolog protein 2 (Homo sapiens), sequence (Q04721 whole entry, looked up, canonical isoform): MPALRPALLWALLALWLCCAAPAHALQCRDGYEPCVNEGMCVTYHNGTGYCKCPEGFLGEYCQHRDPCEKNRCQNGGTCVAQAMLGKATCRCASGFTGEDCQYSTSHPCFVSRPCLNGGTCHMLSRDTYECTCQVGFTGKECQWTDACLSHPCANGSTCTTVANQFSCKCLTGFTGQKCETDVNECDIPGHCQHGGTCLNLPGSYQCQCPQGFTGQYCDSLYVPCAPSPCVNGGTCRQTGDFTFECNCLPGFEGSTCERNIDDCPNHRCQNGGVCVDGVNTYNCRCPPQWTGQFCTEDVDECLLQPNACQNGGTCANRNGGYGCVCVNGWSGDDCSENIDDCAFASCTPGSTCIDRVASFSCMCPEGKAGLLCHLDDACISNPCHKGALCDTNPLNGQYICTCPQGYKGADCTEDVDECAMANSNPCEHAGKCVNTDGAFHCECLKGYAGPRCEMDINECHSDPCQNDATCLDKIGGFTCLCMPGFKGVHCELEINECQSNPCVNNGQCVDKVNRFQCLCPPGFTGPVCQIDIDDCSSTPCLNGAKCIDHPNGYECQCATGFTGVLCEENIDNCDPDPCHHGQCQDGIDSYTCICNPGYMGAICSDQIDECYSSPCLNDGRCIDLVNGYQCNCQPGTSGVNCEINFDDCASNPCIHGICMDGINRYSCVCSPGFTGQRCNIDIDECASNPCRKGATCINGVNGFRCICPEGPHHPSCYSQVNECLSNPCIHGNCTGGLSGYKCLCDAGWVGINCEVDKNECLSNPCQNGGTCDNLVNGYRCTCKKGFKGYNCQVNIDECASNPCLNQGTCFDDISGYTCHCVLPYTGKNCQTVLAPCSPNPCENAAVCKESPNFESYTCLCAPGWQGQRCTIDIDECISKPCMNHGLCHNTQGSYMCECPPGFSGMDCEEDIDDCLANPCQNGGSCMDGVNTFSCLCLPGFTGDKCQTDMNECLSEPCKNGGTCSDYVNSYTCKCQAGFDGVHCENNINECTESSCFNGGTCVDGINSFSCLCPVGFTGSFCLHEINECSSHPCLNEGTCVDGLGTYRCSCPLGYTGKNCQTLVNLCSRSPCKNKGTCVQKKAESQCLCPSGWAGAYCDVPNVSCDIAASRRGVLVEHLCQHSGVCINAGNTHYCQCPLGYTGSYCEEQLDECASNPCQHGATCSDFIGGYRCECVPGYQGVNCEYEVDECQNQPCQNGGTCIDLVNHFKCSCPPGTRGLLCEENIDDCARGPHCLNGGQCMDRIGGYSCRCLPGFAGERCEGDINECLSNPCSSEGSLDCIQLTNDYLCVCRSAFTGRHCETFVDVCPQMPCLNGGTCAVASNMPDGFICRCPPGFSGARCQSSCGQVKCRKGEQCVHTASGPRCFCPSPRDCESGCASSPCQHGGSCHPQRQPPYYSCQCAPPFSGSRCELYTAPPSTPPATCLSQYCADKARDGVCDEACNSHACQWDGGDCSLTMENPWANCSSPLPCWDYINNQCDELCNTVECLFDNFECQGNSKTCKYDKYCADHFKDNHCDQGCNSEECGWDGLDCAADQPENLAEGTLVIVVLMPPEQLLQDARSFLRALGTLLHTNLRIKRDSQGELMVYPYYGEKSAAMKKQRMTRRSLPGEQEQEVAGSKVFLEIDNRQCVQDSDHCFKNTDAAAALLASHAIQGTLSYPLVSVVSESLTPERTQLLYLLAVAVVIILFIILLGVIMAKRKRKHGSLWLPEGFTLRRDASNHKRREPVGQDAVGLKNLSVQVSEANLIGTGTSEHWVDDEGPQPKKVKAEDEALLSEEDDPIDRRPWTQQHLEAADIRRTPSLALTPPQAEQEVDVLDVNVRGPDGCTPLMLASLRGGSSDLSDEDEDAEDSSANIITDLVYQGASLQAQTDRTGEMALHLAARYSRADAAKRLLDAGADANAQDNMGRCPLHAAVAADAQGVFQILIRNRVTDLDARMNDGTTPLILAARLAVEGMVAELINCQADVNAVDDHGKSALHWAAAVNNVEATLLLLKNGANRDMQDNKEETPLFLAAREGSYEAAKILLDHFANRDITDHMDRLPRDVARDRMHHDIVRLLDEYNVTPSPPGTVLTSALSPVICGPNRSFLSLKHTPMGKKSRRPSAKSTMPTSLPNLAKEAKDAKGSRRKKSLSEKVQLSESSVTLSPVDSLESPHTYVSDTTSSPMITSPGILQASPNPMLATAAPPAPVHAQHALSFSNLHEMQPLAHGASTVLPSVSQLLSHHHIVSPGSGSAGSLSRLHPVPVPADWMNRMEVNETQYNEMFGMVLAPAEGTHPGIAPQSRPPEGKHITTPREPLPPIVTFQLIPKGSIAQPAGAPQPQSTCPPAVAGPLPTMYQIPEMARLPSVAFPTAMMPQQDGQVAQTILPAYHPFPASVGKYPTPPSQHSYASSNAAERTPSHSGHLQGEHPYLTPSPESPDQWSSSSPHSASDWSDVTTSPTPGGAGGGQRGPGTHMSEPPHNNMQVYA

For `CO[C@H]1COC(=O)[C@H](C)COC(=O)CC=C[C@@H](C)[C@H](OC)COC(=O)CC=C[C@@H]1C`, the composite z-score was -0.654 in experiment [1]; 0.682 in experiment [2]; -0.226 in [3]; -0.0247 in [4]; -0.217 in experiment [5]; -0.481 in experiment [6]. Also, the composite z-score in experiment [7] was -0.311; in experiment [9], -0.08; in experiment [10], 0.0854; in experiment [11] it was 0.438; in experiment [15], -0.798; in experiment [17], -0.233. Moreover, the composite z-score was 0.638 in experiment [18], 0.336 in experiment [19] and -0.0302 in experiment [20]. Also, the z-score was 0.847 (inactive) in [8]; 0.0305 (inactive) in experiment [12]; -0.818 (inactive) in experiment [13]; -0.147 (inactive) in [14]; 0.614 (inactive) in experiment [16].

`CCOC(=O)C1=CCC(c2cc3ccccc3[nH]2)NC1` (stereo not given): the composite z-score is 1.31 in experiment [1]; 0.758 in [2]; -0.0629 in [3]; -0.355 in experiment [4]; 0.476 in [5]; 0.963 in experiment [6]. In addition, the composite z-score in experiment [7] is 1.13; in [9], 0.77; in [10], -0.156; in experiment [11], 0.37; in experiment [15] it was 2.45; in experiment [17] it was 0.389. Further, the composite z-score was -0.465 in experiment [18], 0.335 in [19] and -0.0065 in [20]. The z-score was 4.17 (inactive) in experiment [8]; -1.36 (inactive) in [12]; -2.39 (inactive) in [13]; 1.42 (inactive) in experiment [14]; -0.0849 (inactive) in [16].

As to `CC(C)[C@@H](OCc1ccccc1)[C@H](C)C=NO[C@H](C)c1cn([C@H](CO)Cc2ccccc2)nn1`, the composite z-score in experiment [1] was -0.479; in [2] it was 0.227; in [3], -0.228; in experiment [4], 0.616; in experiment [5], 0.397; in experiment [6], -0.154. Also, the composite z-score in experiment [7] was 0.658; in [9], 0.344; in experiment [10], -0.409; in experiment [11], 1.55; in experiment [15], 0.825; in experiment [17], -0.153. Also, the composite z-score is 0.453 in experiment [18], 0.712 in [19] and -0.0828 in experiment [20]. Also, the z-score in experiment [8] is -0.757 (inactive); in [12] it was -2.33 (inactive); in experiment [13], -3.29 (inactive); in experiment [14] it was -1.26 (inactive); in experiment [16], -0.671 (inactive).

In the case of `C/C=C\[C@@H](NCc1ccccc1Br)[C@@H](O)Cc1ccccc1`, the composite z-score in [1] was 1.08; in [2], -0.441; in [3] it was -0.151; in experiment [4], -0.75; in experiment [5], -1.46; in experiment [6], -0.0182. Also, the composite z-score was -0.537 in [7]; -0.336 in experiment [9]; -0.236 in [10]; -0.0523 in experiment [11]; -0.0942 in experiment [15]; 0.149 in experiment [17]. The composite z-score in [18] was -1.52; in experiment [19], -0.735; in experiment [20], -0.455. The z-score in [8] was -0.445 (inactive); in experiment [12], -1.81 (inactive); in experiment [13], -13.8 (active); in [14], -1.64 (inactive); in [16], -0.734 (inactive).

Consider `COc1ccc(CCNC(=O)[C@@H]2c3ccccc3C(=O)N(c3ccc(C)cn3)[C@H]2c2ccc(CO)cc2)cc1`, for which the composite z-score was 1.18 in [1]; -0.793 in experiment [2]; -0.189 in experiment [3]; -0.715 in experiment [4]; -1.85 in experiment [5]; -1.13 in [6]. For the same compound, the composite z-score is 1.2 in experiment [7]; -0.57 in [9]; -0.0994 in experiment [10]; 0.11 in [11]; 3.23 in experiment [15]; 0.121 in [17]. Further, the composite z-score is -1.16 in experiment [18], -1.21 in [19] and -0.404 in experiment [20]. The z-score in [8] was 0.379 (inactive); in experiment [12], -1.5 (inactive); in experiment [13], -0.436 (inactive); in [14] it was -1.15 (inactive); in [16], 0.604 (inactive).
